Laboratory results from PubChem BioAssay (EPA / NIEHS).
Records with an inconclusive call do not appear. The source made the active and inactive calls. Rule for the calls, unless noted: active = hit-call score of the fitted dose curve at least 0.9, where 1 is the maximum; inactive = score below 0.9.

Assays:
[1] = target: Nucleoli Translocation, AR (gene 367) (UniProt P10275); test: UPITT_HCI_U2OS_AR_TIF2_Nucleoli_Antagonist: University of Pittsburgh U2OS Androgen Receptor-Transcriptional Intermediary Factor 2 (AR-TIF2) Antagonism High Content Imaging Assay for Nucleoli Translocation (AID 2283997; active = hit-call score of the fitted dose curve at least 0.9, where 1 is the maximum)
Summary of the method: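 U2OS cells expressing RFP-tagged human AR and GFP-tagged TIF2 were imaged by high-content fluorescence microscopy for red AR signal in the nucleolar region. Compounds were screened at 20 uM final (0.2% DMSO), with activity fitted relative to DHT as baseline.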

[2] = target: Ratio of Nucleoli Translocation and Cytoplasm, AR (gene 367) (UniProt P10275); test: UPITT_HCI_U2OS_AR_TIF2_Nucleoli_Cytoplasm_Ratio_Antagonist: University of Pittsburgh U2OS Androgen Receptor-Transcriptional Intermediary Factor 2 (AR-TIF2) Antagonism High Content Imaging Assay for Ratio of Nucleoli Translocation and Cytoplasm (AID 2283999; active = hit-call score of the fitted dose curve at least 0.9, where 1 is the maximum;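 note: antagonists lower the DHT-driven ratio of nucleolar to cytoplasmic red signal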)
Summary of the method: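 Human osteosarcoma U2OS line, AR fused to RFP, coactivator TIF2 fused to GFP. Cpds 20 uM final, 0.2% DMSO (screen); 0.195–50 uM final, 0.5% DMSO (CRC). Endpoint: nucleoli/cytoplasm red signal ratio, DHT as baseline, loss-of-signal antagonist mode.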

[3] = target: Ratio of Nucleoli Translocation and Cytoplasm, AR (gene 367) (UniProt P10275); test: UPITT_HCI_U2OS_AR_TIF2_Nucleoli_Cytoplasm_Ratio_Agonist: University of Pittsburgh U2OS Androgen Receptor-Transcriptional Intermediary Factor 2 (AR-TIF2) Agonism High Content Imaging Assay for Ratio of Nucleoli Translocation and Cytoplasm (AID 2284000; active = hit-call score of the fitted dose curve at least 0.9, where 1 is the maximum;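 note: hits raise the red nucleolar to cytoplasm ratio above vehicle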)
Summary of the method: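 U2OS cells expressing RFP-tagged human AR and GFP-tagged TIF2 were imaged by high-content fluorescence microscopy. The endpoint is the ratio of nucleolar to cytoplasmic red fluorescence, fitted for gain of signal relative to DMSO. Concentration-response spanned 0.195 to 50 uM final (0.5% DMSO).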

[4] = CCTE_Harrill_HTTr_Viability_MCF7: CCTE's 6-hour Cell Viability Assessment for the High-Throughput Transcriptomics (HTTr) Platform, in MCF-7 cells cultured in DMEM + 10% fetal bovine serum, Harrill Lab (AID 2284010)
Summary of the method: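 Cells were dosed with chemicals in an eight-point dilution series, imaged 6 hours later for propidium iodide uptake, and the endpoint was analyzed by bidirectional fitting against DMSO as negative control.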

[5] = CCTE_Harrill_HTTr_Apoptosis_MCF7: CCTE's 6-hour Apoptosis Assessment for the High-Throughput Transcriptomics (HTTr) Platform, in MCF-7 cells cultured in DMEM + 10% fetal bovine serum, Harrill Lab (AID 2284011)
Summary of the method: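 MCF-7 (DMEM + 10% FBS), 384-well; 8-pt dilution series, 6 h chemical exposure; caspase-3/7 activation via CellEvent Caspase 3/7 Green, HCI; bidirectional fit vs DMSO.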

[6] = CCTE_Simmons_MITO_basal_resp_rate: CCTE's HepG2 Seahorse XF Respirometric Screening Assay at Basal Respiratory State, Simmons Lab (AID 2284001); settings: actives raise or lower the signal
Summary of the method: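 HepG2 cells were given test chemicals at 7 concentrations, 125 nM to 100 uM final, and oxygen consumption rate was read every 6 min (3 min mix, 3 min measure) over 72 min. Basal-phase OCR was fitted bidirectionally against DMSO.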

[7] = CCTE_Simmons_MITO_max_resp_rate: CCTE's HepG2 Seahorse XF Respirometric Screening Assay at Maximal Respiratory State [uncoupled], Simmons Lab (AID 2284002); settings: actives raise or lower the signal
Summary of the method: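 Read-out is oxygen consumption rate at maximal respiration, taken after FCCP uncoupling of compound-treated HepG2 cells. Seven final concentrations from 125 nM to 100 uM were tested, each in three biological replicates.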

[8] = CCTE_Simmons_MITO_inhib_resp_rate: CCTE's HepG2 Seahorse XF Respirometric Screening Assay at Inhibited Respiratory State [full ETC block], Simmons Lab (AID 2284006); settings: actives raise or lower the signal
Summary of the method: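 Compound injected onto HepG2 cells (125 nM–100 uM final, 7 points); FCCP then rotenone/antimycin A added. Oxygen consumption read every 6 min (3 min mix, 3 min measure) for 72 min. Inhibited-state OCR fitted against DMSO.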

[9] = CCTE_Simmons_MITO_viability: CellTiter-Glo Viability Assessment for CCTE's HepG2 Seahorse XF Respirometric Screening Assay [post-hoc], Simmons Lab (AID 2284007; active = hit-call score of the fitted dose curve at least 0.9, where 1 is the maximum;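 for AC50: cells exposed to chemical for 90 min before the ATP read; actives lower ATP signal relative to DMSO baseline meaning reduced viability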)
Summary of the method: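 After the Seahorse oxygen-consumption sequence (basal, FCCP, rotenone/antimycin A; 72 min total), HepG2 viability was scored as ATP content by bioluminescence. Chemicals ran at seven concentrations up to 100 uM final for 90 min.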

DIO1 (gene 1733) = test: CCTE_GLTED_hDIO1: CCTE's human Deiodinase 1 (DIO1) Inhibition Assay, Great Lakes Toxicology and Ecology Division (GLTED) Lab (AID 2283987; active = hit-call score of the fitted dose curve at least 0.9, where 1 is the maximum;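 note: isolated human DIO1 enzyme in a cell-free setup rather than cells; enzyme activity read as free iodide liberated from substrate via Sandell-Kolthoff colorimetry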)
Summary of the method: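 Inhibition of human deiodinase 1 is scored as reduced iodide liberation after a 3 h enzyme–chemical incubation, detected colorimetrically by the Sandell-Kolthoff reaction against DMSO controls.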

[10] = CCTE_Harrill_HTTr_Viability_PRF_DMEM_6hr: (Pilot) CCTE's 6-hour Cell Viability Assessment for the High-Throughput Transcriptomics (HTTr) Platform, in MCF-7 cells cultured phenol red-free DMEM + 10% charcoal-stripped fetal bovine serum, Harrill Lab (AID 2283976)
Summary of the method: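 MCF-7 cells in phenol red-free DMEM with 10% charcoal-stripped FBS exposed 6 hours to an eight-point dilution series. Propidium iodide exclusion imaged; curves fitted bidirectionally against DMSO.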

[11] = CCTE_Harrill_HTTr_Viability_PRF_DMEM_12hr: (Pilot) CCTE's 12-hour Cell Viability Assessment for the High-Throughput Transcriptomics (HTTr) Platform, in MCF-7 cells cultured in phenol red-free DMEM + 10% charcoal-stripped fetal bovine serum, Harrill Lab (AID 2283977)
Summary of the method: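 MCF-7 cells in phenol red-free DMEM with 10% charcoal-stripped FBS exposed 12 hours to an eight-point dilution series. Viability assessed by high-content imaging of propidium iodide exclusion; bidirectional fit versus DMSO.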

[12] = CCTE_Harrill_HTTr_Viability_PRF_DMEM_24hr: (Pilot) CCTE's 24-hour Cell Viability Assessment for the High-Throughput Transcriptomics (HTTr) Platform, in MCF-7 cells cultured in phenol red-free DMEM + 10% charcoal-stripped fetal bovine serum, Harrill Lab (AID 2283980)
Summary of the method: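 MCF-7 cells in phenol red-free DMEM with 10% charcoal-stripped FBS, eight-point dilution series, 24 h exposure. Membrane integrity by propidium iodide exclusion with high content imaging; bidirectional fit vs DMSO.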

[13] = CCTE_Harrill_HTTr_Apoptosis_DMEM_6hr: (Pilot) CCTE's 6-hour Apoptosis Assessment for the High-Throughput Transcriptomics (HTTr) Platform, in MCF-7 cells cultured in DMEM + 10% fetal bovine serum, Harrill Lab (AID 2283981)
Summary of the method: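 Caspase-3/7 activation read by high content imaging with CellEvent Caspase 3/7 Green in MCF-7 cells (DMEM + 10% FBS), 6 h after dosing; eight-point dilution series. Bidirectional fitting relative to DMSO baseline.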

[14] = CCTE_Harrill_HTTr_Apoptosis_DMEM_12hr: (Pilot) CCTE's 12-hour Apoptosis Assessment for the High-Throughput Transcriptomics (HTTr) Platform, in MCF-7 cells cultured in DMEM + 10% fetal bovine serum, Harrill Lab (AID 2283982)
Summary of the method: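 MCF-7 cells in DMEM + 10% FBS, exposed 12 h to an eight-point dilution series; caspase-3/7 activation imaged with CellEvent Green. Bidirectional fit versus DMSO.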

[15] = CCTE_Harrill_HTTr_Apoptosis_DMEM_24hr: (Pilot) CCTE's 24-hour Apoptosis Assessment for the High-Throughput Transcriptomics (HTTr) Platform, in MCF-7 cells cultured in DMEM + 10% fetal bovine serum, Harrill Lab (AID 2283983)
Summary of the method: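 MCF-7 cells in DMEM + 10% FBS, eight-point dilution series, 24 h exposure. Caspase-3/7 activation imaged by high-content imaging with CellEvent Caspase 3/7 Green. Bidirectional curve fitting against DMSO baseline.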

[16] = CCTE_Harrill_HTTr_Apoptosis_PRF_DMEM_6hr: (Pilot) CCTE's 6-hour Apoptosis Assessment for the High-Throughput Transcriptomics (HTTr) Platform, in MCF-7 cells cultured phenol red-free DMEM + 10% charcoal-stripped fetal bovine serum, Harrill Lab (AID 2283984)
Summary of the method: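 MCF-7 cells in phenol red-free DMEM + 10% charcoal-stripped FBS, eight-point dilution series, 6 h exposure. Caspase-3/7 activation imaged by high-content imaging with CellEvent Caspase 3/7 Green; bidirectional fit versus DMSO baseline.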

[17] = CCTE_Harrill_HTTr_Apoptosis_PRF_DMEM_24hr: (Pilot) CCTE's 24-hour Apoptosis Assessment for the High-Throughput Transcriptomics (HTTr) Platform, in MCF-7 cells cultured in phenol red-free DMEM + 10% charcoal-stripped fetal bovine serum, Harrill Lab (AID 2283986)
Summary of the method: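 MCF-7 cells in phenol red-free DMEM with 10% charcoal-stripped FBS, exposed 24 h across an eight-point dilution series. Caspase-3/7 activation imaged with CellEvent Green by high content imaging; bidirectional fitting against DMSO.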

[18] = CCTE_Shafer_MEA_acute_spike_number: CCTE's Neural Acute Assay for Total Number of Spikes, Shafer Lab (AID 2284008);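 note: curve fitted for decrease in spike count so AC50 reflects inhibitors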
Summary of the method: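 Read-out is the total spike count over 40 min, expressed as percent change from each well's own pre-treatment baseline and fitted in the loss direction against DMSO. Rat cortical neurons were exposed at 0.03-40 uM on DIV 13 or 15.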

Measured: AC50

Sequence of Nucleoli Translocation, AR (gene 367) (P10275 whole entry, looked up): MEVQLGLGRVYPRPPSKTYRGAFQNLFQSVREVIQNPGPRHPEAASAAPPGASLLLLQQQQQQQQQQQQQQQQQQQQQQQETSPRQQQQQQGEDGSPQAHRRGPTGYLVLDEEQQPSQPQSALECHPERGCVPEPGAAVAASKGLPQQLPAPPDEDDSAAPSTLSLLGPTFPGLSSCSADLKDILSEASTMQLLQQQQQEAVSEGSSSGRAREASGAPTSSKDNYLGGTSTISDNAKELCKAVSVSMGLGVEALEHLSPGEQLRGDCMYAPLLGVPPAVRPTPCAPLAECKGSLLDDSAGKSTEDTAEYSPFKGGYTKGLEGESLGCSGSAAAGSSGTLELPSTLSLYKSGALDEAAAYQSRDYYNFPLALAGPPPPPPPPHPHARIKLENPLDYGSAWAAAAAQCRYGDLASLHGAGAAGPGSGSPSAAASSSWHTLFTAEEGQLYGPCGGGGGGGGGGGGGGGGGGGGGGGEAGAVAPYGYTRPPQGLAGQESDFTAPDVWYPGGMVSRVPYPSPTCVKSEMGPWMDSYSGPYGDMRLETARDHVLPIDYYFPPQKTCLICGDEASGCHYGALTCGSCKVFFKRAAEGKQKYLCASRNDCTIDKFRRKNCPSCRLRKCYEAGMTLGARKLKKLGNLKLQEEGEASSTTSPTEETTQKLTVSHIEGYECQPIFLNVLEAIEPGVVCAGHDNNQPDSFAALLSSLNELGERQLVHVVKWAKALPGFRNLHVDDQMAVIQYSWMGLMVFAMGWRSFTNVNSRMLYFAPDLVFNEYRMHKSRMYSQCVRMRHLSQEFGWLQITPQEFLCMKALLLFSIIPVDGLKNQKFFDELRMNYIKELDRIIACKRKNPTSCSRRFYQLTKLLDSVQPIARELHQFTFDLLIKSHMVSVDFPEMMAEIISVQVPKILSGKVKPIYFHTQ
Sequence of Ratio of Nucleoli Translocation and Cytoplasm, AR (gene 367) (P10275 whole entry, looked up, the tested form may be a part): as the sequence (P10275 whole entry, looked up) above

OCCO
inactive: [1] | [2] | [3] | [4] | [5]

O=C1CCC(C2CCCCC2)CC1
inactive: [6] | [7] | [8] | [9] | [4] | [5]

Cc1occc1C(=O)Nc1ccc(C(=O)N2CCC(F)(F)/C(=C\C(=O)N3CCC(N4CCCCC4)CC3)c3ccccc32)cc1
inactive: [1] | [3] | [5]

CC(C)(C)c1csc(-c2cc3cc(OCc4ccccc4CC(=O)O)ccc3o2)n1
active: DIO1 (gene 1733) 100 µM | [6] 4.24 µM | [7] 4.72 µM | [8] 4.67 µM | [9] 50 µM
inactive: [5]

CC1(C)NC(=O)N(c2ccc([N+](=O)[O-])c(C(F)(F)F)c2)C1=O
inactive: [10] | [11] | [12] | [13] | [14] | [15] | [16] | [17] | [8] | [9] | [5]
active: [6] 37.2 µM | [7] 33.8 µM

CCN(CC)C(=O)c1cc(S(=O)(=O)Cc2ccccc2)c(N2CCC(c3ccccc3)CC2)cc1N(CC)CCN(C)C
active: DIO1 (gene 1733) 40 µM | [18] 3.04 µM
inactive: [5]

CN(C[C@@H](CC[N+]12CCC(C3CCCCC3)(CC1)CC2)c1ccc(Cl)c(Cl)c1)C(=O)c1cc(C(F)(F)F)cc(C(F)(F)F)c1
active: DIO1 (gene 1733) 57.6 µM | [1] 50 µM | [2] 29.6 µM | [3] 50 µM | [18] 0.273 µM | [4] 78.6 µM | [5] 42.5 µM

CN1C(=O)N(c2ccccc2Br)Cc2cnc(Nc3ccc4c(c3)OCC(CO)O4)nc21 (centres undefined)
active: [6] 35.1 µM | [7] 50 µM | [9] 33.7 µM
inactive: [8] | [5]

CC(C)(C)c1cc(/C=C2\SC(N)=NC2=O)cc(C(C)(C)C)c1O
inactive: [5]
active: DIO1 (gene 1733) 3.01 µM | [18] 14.7 µM

CCCC(=O)OCCC(C)C
inactive: [1] | [2] | [3] | [5]

Oc1ccc2ccccc2c1
inactive: [1] | [2] | [3] | [5]
